Consider 103 compounds from ChEMBL document CHEMBL4513216, “Probing the Open Global Health Chemical Diversity Library for Multistage-Active Starting Points for Next-Generation Antimalarials” (ACS Infect Dis, 2020).

Hit rate of the full screen: of about 68,000 compounds, about 2,700 (4%) showed an effect of 50% or more. Shown is part of a subset that was picked to be rich in strong results.

The test concerns Plasmodium berghei. The experiment in a line: Screen against P. berghei liver stage (PbLuc), transformed with Luciferase, at 2uM. Conditions: tested at 2 uM. It is filed as functional, HepG2.
Take `CC(C)(C)CCN1CCN(c2snc(Cl)c2C#N)CC1`: the INHIBITION is reported as 58.29%.
For the compound `Cc1noc(C(C)C)c1C(=O)NCCCN1CCNCC1`, the INHIBITION is 43.16%.
As for `Cc1cc(C)nc(N2CCC(CNC(=O)c3ccccn3)CC2)n1`, the INHIBITION was 27.39%.
Take `CC(=O)NCCCSC1CCN(c2ccccc2Cl)C1=O` (stereo not drawn): the INHIBITION was determined as 68.61%.
As to `CCNC(=O)CN1CCc2c(Br)ccc(F)c2C1`, the INHIBITION was determined as -25.78%.
For the compound `N[C@H]1c2ccccc2C[C@@H]1NC(=O)C1CCN(Cc2ccco2)CC1`, the INHIBITION amounted to 22.88%.
Take `CCS(=O)(=O)N1CCc2ccc(NC(=O)Nc3ccccc3C)cc21`: the INHIBITION was found to be -7.56%.
With `CN(CC1Cc2ccccc2CN1C)C(=O)CSc1nccn1C` (stereo not drawn), the INHIBITION was 53.61%.
The figure for `Cc1ccn2ncc(C(=O)N3CCCC(n4cccn4)C3)c2n1` (stereo not drawn) is 5.52%.
With `CC(=O)N(C)CC(=O)NCC1(c2c(F)cccc2F)CCCC1`, the INHIBITION came to -41.54%.
For `CCC(NC(=O)c1cc(NC(C)=O)ccc1Cl)c1cc(C)ccn1` (stereo not drawn) the value was 57.75%; for `O=C1COc2ccc(C(=O)NS(=O)(=O)c3ccccc3F)cc2N1`, 8.37%; for `CN(Cc1noc(C2CC2)n1)C1CCN(CCn2cccn2)C1` (stereo not drawn), 10.1%.
For `O=C1[C@H]2CN(C3CCOCC3)C[C@H]2CN1Cc1cccc(F)c1`, the INHIBITION came out at 66.67%.
As for `O=C(c1ccc(Cl)cc1)N1CCC(N2CCCNC2=O)CC1`, the INHIBITION was 27.54%.
`CC1(C)CNC(=O)c2nc(C3CCCN(C(=O)C4CC4)C3)[nH]c2C1` (stereo not drawn): the INHIBITION is on record as 73.68%.
As to `CCc1nc(NC(=O)NCCc2cscn2)nn1C`, the INHIBITION is 1.88%.
Regarding `COc1ccc(CN2CCOC(CCc3ccnc(N)c3)C2)cc1` (stereo not drawn), the INHIBITION was -152.49%.
The figure for `CCN(CC)c1ncc(Cl)c(C(=O)NC2CC2)n1` is 26.8%; for `CC(C)(C)c1cnc(CN2CCC(CN3CCOCC3)CC2)o1` it is -10.87%.
`Cn1cc(C2CCCN2C(=O)CS(=O)(=O)C2CCCC2)cn1` (stereo not drawn): the INHIBITION worked out at -0.06%.
For the compound `Cc1nc(C)c(CN2CCOC[C@H](Oc3ccc(S(C)(=O)=O)cc3)C2)s1`, the INHIBITION is listed as -40.15%.
Turning to `CN(C)C(=O)c1cccc(CN2CCOC(Cn3cccn3)C2)c1` (stereo not drawn), the INHIBITION was -21.39%.
For the compound `O=C(C1CC(c2ccccc2)=NO1)N1CCCCc2ccccc21` (stereo not drawn), the INHIBITION turned out to be 24.84%.
`Cc1ccc2[nH]c(=O)cc(C(=O)N[C@@H]3C[C@@H](CO)N(C)C3)c2c1`: the INHIBITION is listed as 10.75%.
Consider `COc1ccc(OCC2CCCN(Cc3ccncc3)C2)cc1` (stereo not drawn), for which the INHIBITION is listed as -1.29%.
In the case of `COc1cccc(CN2CCC3(CCN(c4ncc(C)cn4)CC3)C2)c1`, the INHIBITION is 13.26%.
The figure for `CNC(=O)CN1C(=O)CCC12CCCN(Cc1ccccc1F)C2` (stereo not drawn) is -12.98%.
For `CC(C(=O)N1CCN(C(=O)c2ccc(F)cc2)CC1)n1ccnc1` (stereo not drawn) the value was 54.41%; for `O=C1CCN(C(=O)C2(c3ccc(F)cc3)CCCCC2)CCN1`, -41.64%.
For `CC(=O)NCC1CCC2(CCN(c3ncc(C(C)=O)c(C)n3)CC2)O1` (stereo not drawn) the value was 11.37%; for `COc1ncc(C(=O)N2CCC3(CC2)C(=O)Nc2ccccc23)cn1`, 50.32%.
With `CN(CC1Cc2ccccc2CN1C)C(=O)CSc1ccccn1` (stereo not drawn), the INHIBITION is given as 35.54%.
Take `CN(C)C(=O)N1CCN(c2ccc3ccc(C(=O)NC4CC4)cn23)CC1`: the INHIBITION is reported as 23.26%.
Regarding `CC(=O)N[C@@H]1CN(C(=O)CC2CC2)C[C@H]1O`, the INHIBITION came out at 53.16%.
The figure for `Cn1cc(-c2cc(C(F)F)n3nc(CCC(=O)O)nc3n2)cn1` is 48.58%; for `COc1cc(CNCCn2cc(C)cn2)c2c(c1)CC(C)O2` (stereo not drawn) it is -11.26%; for `COCC1c2c(cnn2C)CCN1Cc1ccsc1` (stereo not drawn) it is -61.95%.
For `CSC(C)CCN(Cc1ccccn1)Cc1sccc1C` (stereo not drawn), the INHIBITION is given as -22.06%.
As for `COc1c(CNC(C)c2sc(C)nc2C)c(C(C)C)nn1C` (stereo not drawn), the INHIBITION was 59.99%.
For `Cc1cnn(CC2CCCCN2C(=O)c2c(C)noc2C)c1` (stereo not drawn) the value was -13.24%.
Regarding `Cn1c(=O)c2c(n3ncnc13)NC(=O)CC2c1cccc(F)c1` (stereo not drawn), the INHIBITION stood at 5.31%.
As for `CC(=O)N1CCC(c2nc3ccc(-c4ccnn4C)cn3n2)CC1`, the INHIBITION is 25.31%.
For `CC(C)C(=O)NCc1cccc(N2CCCCC2=O)c1` the value was -8.7%; for `CSc1ccc(-c2nc(CN3CCC(NC(C)=O)C3)c(C)o2)cc1` (stereo not drawn), 52.77%; for `Cn1nnc2cc(C(=O)NS(=O)(=O)c3cccc(C#N)c3)ccc21`, -40.9%.
For `CC(=O)NCCNC(=O)c1cnc(-c2ccccc2)nc1` the value was 19.47%; for `Cc1ccc(OCCN(C)Cc2nc3c(cnn3C)c(=O)[nH]2)cc1`, 78.42%; for `Cc1cnc(N2CCC3(CC2)CN(c2ccsc2)C(=O)CO3)nc1`, -38.48%.
With `O=C(Nc1cnccn1)[C@@H]1C[C@H]2OCC[C@H]2N(Cc2ccsc2)C1`, the INHIBITION was found to be 59.52%.
In the case of `CCN1CCCC1CN(Cc1ccoc1)CC1CCN(CCOC)CC1` (stereo not drawn), the INHIBITION is recorded as 42.2%.
In the case of `O=C(NCCCc1ccco1)c1ccc(N2CCOCC2)cc1`, the INHIBITION is on record as -89.85%.
In the case of `Cc1nc(COC[C@]23COC[C@H]2CN(Cc2ccoc2)C3)cs1`, the INHIBITION was 18.57%.
For `CCN(CC)Cc1cc(C(=O)N2CCC3(CC2)NCCNC3=O)c(C)o1`, the INHIBITION worked out at 64.71%.
In the case of `COCCN(C)C(=O)c1nc2c(s1)CCCN2C`, the INHIBITION is listed as 32.04%.
For `CC(CCN1CCC(n2cc(CCO)nn2)CC1)c1ccccc1` (stereo not drawn) the value was 30.89%; for `CS(=O)(=O)CCCN(CCc1cccc(F)c1)C1CC1`, 7.36%; for `Cc1ccc(-c2c[nH]c([C@@H]3COCCN3Cc3cccnc3)n2)cc1`, 3.84%.
In the case of `O=C(N[C@@H]1CN[C@H]2CCCO[C@H]21)c1cccnc1`, the INHIBITION is recorded as 33.69%.
On to `Cc1nc2c(C(=O)N[C@H]3C[C@H]4CN(C)CCN4C3)cccc2[nH]1`, for which the INHIBITION came out at -51.5%.
Regarding `Cc1nc(C2CCCN(C(=O)c3cnn(C4CCCCC4)c3)C2)no1` (stereo not drawn), the INHIBITION turned out to be -31.72%.
In the case of `Cc1nc(CCN)cc(N(C)Cc2nc3ccc(F)cc3[nH]2)n1`, the INHIBITION is -3.87%.
For `Cc1cc2n(n1)CCN(c1nc(N(C)C)nc3c1CCNC3)C2` the value was 15.46%; for `CCN(Cc1cnn(C)c1)C[C@H]1CC[C@@H](Cc2ccc(CO)cc2)O1`, 36.78%.
Turning to `Cc1cccc(=O)n1CCC(=O)N1CC[C@@](O)(C2CCC2)[C@H](C)C1`, the INHIBITION was -11.55%.
Take `CCC(C)c1noc(C2CCN(C(=O)c3cccnc3)CC2)n1` (stereo not drawn): the INHIBITION is listed as -59.73%.
With `CC(C)(C)NC(=O)NC(=O)CN1C=Nc2ccccc2S1(=O)=O`, the INHIBITION worked out at 13.24%.
The figure for `O=C(c1ccccc1-c1nc[nH]n1)N1CCOC(C(F)(F)F)C1` (stereo not drawn) is -99.7%; for `CC(C)(C)c1nc(CN2CCCC2Cn2cncn2)no1` (stereo not drawn) it is 45.83%; for `Cc1cccc(CN2C[C@@H]3CN(C(=O)[C@H]4CCCO4)C[C@@H]3C2=O)c1` it is 19.64%.
The figure for `O=C(CC1CC1)N[C@@H]1CN(C(=O)c2cccs2)C[C@@H]2CCCO[C@@H]21` is 45.36%.
For `CCC1=NN2C(=N)C(=Cc3cccn3-c3ccc(Cl)cc3)C(=O)N=C2S1`, the INHIBITION is reported as -3.11%.
For the compound `CCC(=O)N1CCN(c2nc(C)nc3c(C)nn(C)c23)CC1`, the INHIBITION came to 13.72%.
`COc1cccc2c1N(Cc1noc(C3CC3)n1)CCC2`: the INHIBITION came out at -17.64%.
Turning to `Cc1nc(C)c(CC(=O)N2C[C@@H](C(=O)O)[C@H](c3ccncc3)C2)s1`, the INHIBITION amounted to 56.78%.
`CN(Cc1nnc2n1CCC2)C(=O)Cc1ccc2c(c1)CCC2`: the INHIBITION was -9.49%.
In the case of `CC(C)NS(=O)(=O)c1cc(C(=O)O)cc(-c2ccc3c(c2)OCO3)c1`, the INHIBITION amounted to -12.67%.
With `CN(Cc1ccco1)[C@@H]1CN(Cc2cccnc2)C[C@@H]2CCCO[C@@H]21`, the INHIBITION was found to be 29.36%.
For `CCn1cnnc1CNC(=O)N(C)Cc1ccc2c(c1)OCO2` the value was -19.35%.
As to `COCCn1cc2c(n1)C(CNS(C)(=O)=O)OCC2` (stereo not drawn), the INHIBITION is listed as 35.07%.
In the case of `COc1ccccc1C1CC(=O)Nc2nc(N3CCCCC3)sc21` (stereo not drawn), the INHIBITION is given as -71.12%.
For `Cc1cc(C)cc(OCC(=O)N2CCC2)c1` the value was 16.8%; for `O=C(C1=CCCC1)N1CC[C@]2(C[C@H](OCc3cccnc3)CO2)C1`, -8.81%; for `CCn1cnnc1CNC(=O)N1CCC(C)CC1`, 56.4%.
With `CN(C(=O)CC1=CCCCC1)C1CCCN(CCc2ccccc2)C1` (stereo not drawn), the INHIBITION was 73.01%.
For `O=C(NCC1Cn2nnc(-c3ccsc3)c2CO1)c1ccc[nH]1` (stereo not drawn) the value was 34.16%.
On to `COc1ncnc(N)c1CNCCc1ccc(-n2cccn2)cc1`, for which the INHIBITION was 18.37%.
Regarding `CCCN(CC)C(=O)c1cc(Cn2c(C)nc3ccccc32)[nH]n1`, the INHIBITION was determined as 38.75%.
The figure for `COc1ccc(C(=O)N2CCCC2c2cnn(C)c2)cn1` (stereo not drawn) is 80.46%.
For `NC(=O)c1cc(-c2cccc(C(=O)O)c2)cs1` the value was 67.28%; for `CN1CCC(N(C)C[C@H]2CC[C@@H](Cc3ccc4occc4c3)O2)CC1`, -10.59%.
The figure for `COCc1ncc(CN2CC[C@@](O)(COC)C(C)(C)C2)cn1` is -20.75%.
On to `COCCN(C(=O)c1cc(C)no1)c1ccc(C#N)cc1`, for which the INHIBITION is given as -43.03%.
For the compound `CC(C)c1nc2c(n1C)CCN(CCS(=O)(=O)c1ccccc1)C2`, the INHIBITION amounted to 18.35%.
As to `Cc1cc(CN(C)C(=O)NC2CCCC2)no1`, the INHIBITION is recorded as 29.12%.
For `CCc1n[nH]c(NC(=O)c2ccc(Cl)cn2)c1Br` the value was -3.87%; for `Cc1cc(C)c(CNC(=O)N2CCN(c3cnccn3)CC2)c(=O)[nH]1`, 63.95%; for `CN1CCC2(COCc3cnc(N4CCOCC4)nc32)C1` (stereo not drawn), 18.97%.
As to `CC(C)c1nc2c(n1C)CCN(CC(=O)Nc1cccnc1)C2`, the INHIBITION is listed as -14.17%.
The figure for `Cc1nc(N2CCOCC2)nc2c1CCN(Cc1nccn1C)CC2` is 13.25%.
As for `CCOC(=O)CNC(=O)N1CCOC(Cc2ccc(OC)cc2)C1` (stereo not drawn), the INHIBITION turned out to be 55.66%.
As to `N#Cc1c(F)cccc1NCCCOCC1CCOC1` (stereo not drawn), the INHIBITION turned out to be -39.57%.
The figure for `O=C(NC[C@]1(O)CCN(Cc2ccccc2F)C[C@H]1O)c1c[nH]cn1` is 38.96%.
